Inconclusive results are not listed. Activity calls are given as the source filed them. Unless noted, the call rests on the fitted dose curve; in most records, active means well fitted inhibition curve with a large enough effect; inconclusive means small, poorly fitted or top-dose-only effect; inactive means flat fitted curve, though single readings scatter.
How the values were obtained:
[1] = qHTS profiling for inhibitors of Plasmodium falciparum proliferation (AID 504749);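 further: 0% = DMSO vehicle and full inhibition = artemisinin control; nearly all actives have a fitted effect of over 60% in size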; details: P. falciparum in erythrocytes, SYBR Green DNA, 72 h
Method in brief: (§1)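 Each compound contacts P. falciparum-infected red blood cells for 72 h at 37 C; lysis buffer (Tris, EDTA, saponin, Triton X, SYBR Green I) is added and fluorescence measured next morning; values normalized to controls.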

[2] = test system: 3D7; assay: as above; details: P. falciparum in erythrocytes, SYBR Green DNA, 72 h; series mostly up to 28.7 µM
Method in brief: as §1

[3] = test system: 7G8; assay: as above; details: P. falciparum in erythrocytes, SYBR Green DNA, 72 h; series mostly up to 28.7 µM
Method in brief: as §1

[4] = test system: AA1029; assay: as above; details: P. falciparum in erythrocytes, SYBR Green DNA, 72 h; series mostly up to 28.7 µM
Method in brief: as §1

[5] = test system: AS120; assay: as above; details: P. falciparum in erythrocytes, SYBR Green DNA, 72 h; series mostly up to 28.7 µM
Method in brief: as §1

[6] = test system: ATS189; assay: as above; details: P. falciparum in erythrocytes, SYBR Green DNA, 72 h; series mostly up to 28.7 µM
Method in brief: as §1

[7] = test system: ATS95; assay: as above; details: P. falciparum in erythrocytes, SYBR Green DNA, 72 h; series mostly up to 28.7 µM
Method in brief: as §1

[8] = test system: C2A; assay: as above; details: P. falciparum in erythrocytes, SYBR Green DNA, 72 h; series mostly up to 28.7 µM
Method in brief: as §1

[9] = test system: CP185; assay: as above; details: P. falciparum in erythrocytes, SYBR Green DNA, 72 h; series mostly up to 28.7 µM
Method in brief: as §1

[10] = test system: CP191; assay: as above; details: P. falciparum in erythrocytes, SYBR Green DNA, 72 h; series mostly up to 28.7 µM
Method in brief: as §1

[11] = test system: CP192; assay: as above; details: P. falciparum in erythrocytes, SYBR Green DNA, 72 h; series mostly up to 28.7 µM
Method in brief: as §1

[12] = test system: CP194; assay: as above; details: P. falciparum in erythrocytes, SYBR Green DNA, 72 h; series mostly up to 28.7 µM
Method in brief: as §1

[13] = test system: CP201; assay: as above; details: P. falciparum in erythrocytes, SYBR Green DNA, 72 h; series mostly up to 28.7 µM
Method in brief: as §1

[14] = test system: CP203; assay: as above; details: P. falciparum in erythrocytes, SYBR Green DNA, 72 h; series mostly up to 28.7 µM
Method in brief: as §1

[15] = test system: CP211; assay: as above; details: P. falciparum in erythrocytes, SYBR Green DNA, 72 h; series mostly up to 28.7 µM
Method in brief: as §1

[16] = test system: CP215; assay: as above; details: P. falciparum in erythrocytes, SYBR Green DNA, 72 h; series mostly up to 28.7 µM
Method in brief: as §1

[17] = test system: CP217; assay: as above; details: P. falciparum in erythrocytes, SYBR Green DNA, 72 h; series mostly up to 28.7 µM
Method in brief: as §1

[18] = qHTS drug screen for cell cycle checkpoint inhibitors in PARPi-resistant BRCA-mutant ovarian cancer cell lines. (AID 1963452; calls by dose curve); details: PEO1/OlaR viability, CellTiter-Glo luminescence, 96 h, stronger effect = lower value
Method in brief: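 PEO1, PEO4 and PEO1/OlaR ovarian cancer cells, 600 per well, exposed 96 h at 37C to a dilution series. Viability read by CellTiter-Glo luminescence, normalized to DMSO and empty wells; activity summarized as Z-AUC.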

[19] = at 28.7 µM (top of the series), parasite line A
[20] = at 28.7 µM (top of the series), parasite line B

CCN(CC)CCNC(=O)c1ccc(NC(C)=O)cc1
inactive: activity, negative = inhibition [1, 19] 9.9% | activity, negative = inhibition [1, 20] 23.7% | Potency [2] | Potency [3] | Potency [4] | Potency [5] | Potency [6] | Potency [7] | Potency [8] | Potency [9] | Potency [10] | Potency [11] | Potency [12] | Potency [13] | Potency [14] | Potency [15] | Potency [16] | Potency [17]

NC/C=C/C(=O)O
inactive: activity, negative = inhibition [1, 19] 13.5% | activity, negative = inhibition [1, 20] 11.1% | Potency [2] | Potency [3] | Potency [4] | Potency [5] | Potency [6] | Potency [7] | Potency [8] | Potency [9] | Potency [10] | Potency [11] | Potency [12] | Potency [13] | Potency [14] | Potency [15] | Potency [16] | Potency [17]

COc1ccc([C@@H]2Sc3ccccc3N(CCN(C)C)C(=O)[C@@H]2OC(C)=O)cc1
0.74: Z-AUC ([18]; measured here: PEO4 Z-AUC)
inactive: Z-AUC [18] 1.43 | activity, negative = inhibition [1, 19] 3.17% | activity, negative = inhibition [1, 20] 7.3% | Potency [2] | Potency [4] | Potency [5] | Potency [6] | Potency [7] | Potency [8] | Potency [9] | Potency [10] | Potency [11] | Potency [12] | Potency [13] | Potency [14] | Potency [15] | Potency [16] | Potency [17]
0.963: Z-AUC ([18]; measured here: PEO1 parental Z-AUC)

CC(C)(Oc1ccc(CCNC(=O)c2ccc(Cl)cc2)cc1)C(=O)O
inactive: activity, negative = inhibition ([1]; at 12.8 µM (top of the series), parasite line A) -1.93% | activity, negative = inhibition ([1]; at 12.8 µM (top of the series), parasite line B) -2.04% | Potency [2] | Potency [3] | Potency [4] | Potency [5] | Potency [6] | Potency [7] | Potency [8] | Potency [9] | Potency [10] | Potency [11] | Potency [12] | Potency [13] | Potency [14] | Potency [15] | Potency [16] | Potency [17]

Cc1ccc(Cl)c(Nc2ccccc2C(=O)O)c1Cl
inactive: activity, negative = inhibition [1, 19] -0.156% | activity, negative = inhibition [1, 20] -3.06% | Potency [2] | Potency [3] | Potency [4] | Potency [5] | Potency [6] | Potency [7] | Potency [8] | Potency [9] | Potency [10] | Potency [11] | Potency [12] | Potency [13] | Potency [14] | Potency [15] | Potency [16] | Potency [17]

CCN(Cc1ccncc1)C(=O)C(CO)c1ccccc1 (stereo not given)
inactive: activity, negative = inhibition [1, 19] 3.05% | activity, negative = inhibition [1, 20] -7.78% | Potency [2] | Potency [3] | Potency [4] | Potency [5] | Potency [6] | Potency [7] | Potency [8] | Potency [9] | Potency [10] | Potency [11] | Potency [12] | Potency [13] | Potency [14] | Potency [15] | Potency [16] | Potency [17]
